Assay outcomes: PubChem BioAssay, Pan Lab, Icahn School of Medicine at Mount Sinai
This is one part of a sample in which hits are shown more often than they occur.
RBX1-CUL1 inh: human ROC1-CUL1 E3 ligase inhibition. AID 1347404. inhibition, % at 10 µM. 140,000 tested, 0.6% active. P62877+Q13616. in vitro K48 di-Ub FRET, acceptor:donor ratio, 45 min; in the data active = inhibition above about 25%
A number is an active result; – = inactive.

SMILES	RBX1-CUL1 inh
O=C(O)c1ccccc1SC1C(=O)Oc2ccccc2C1=O (stereo not given)	46
O=C(O)Cc1cccc2c1sc1ccccc12	–
CC(C)c1cc(/C=C2\OC(=O)c3ccccc32)cc(C(C)C)c1O	–
O=C(Nc1cc2nn(-c3ccccc3)nc2cc1Cl)c1ccccc1Br	–
CC12CCC(C(=O)NCCN3CCCCC3)(C(Br)C1=O)C2(C)C (stereo not given)	–
CN=C1CC=CC=C(C(=O)/C=C/c2ccccc2)C1=O	84.2
C#CCOc1ccc(/C=C2\C(=O)N(c3ccc(C(=O)OCC)cc3)N=C2C(F)(F)F)cc1OCC	40.6
N=C1/C(=C/c2ccc(OC(=O)c3ccccc3)cc2)C(=O)N=C2SC(Cc3ccccc3)=NN12	–
Cc1[nH]n(-c2ccccc2)c(=O)c1C(c1ccco1)c1c(C)[nH]n(-c2ccccc2)c1=O	–
Cc1cc(C(=O)CN2CCCCC2)c(C)n1-c1ccc(Cl)c(Cl)c1	–
CCc1ccc(N=C2NC(=O)/C(=C/c3cc(C)n(-c4ccncc4)c3C)S2)cc1	–
S=c1[nH]nc(-c2ccccc2)n1/N=C/c1cc(Br)c(I)o1	–
Cn1c(NCCN)nc2c1c(=O)n(Cc1ccccc1)c(=O)n2C	–
O=C1/C(=C/c2ccc(O)c(O)c2)Oc2ccccc21	96.9
O=C1NN(c2ccc(Br)cc2)C(=O)/C1=C\C=C\c1ccco1	–
O=C1/C(=C/c2cccc(Cl)c2Cl)SC(=S)N1c1cccc(Cl)c1	–
CCOC(=O)C1=C(C)N=c2s/c(=C\c3ccc(O)cc3)c(=O)n2C1c1ccc(OCC)cc1 (stereo not given)	–
CCSc1nnc(-c2ccccc2)n1N	–
COC(=O)c1cccc(-c2ccc(C=C3C(=O)OC(c4ccccc4)OC3=O)o2)c1 (stereo not given)	–
CCc1nc(N2CCOCC2)c2oc3ccccc3c2n1	–
COc1ccc2c(=O)c(=O)c2c1	71.7
c1ccc(N2CCN(Cc3c[nH]c4ccccc34)CC2)nc1	–
COc1cc(/C=C2\C(=O)NN(c3ccccc3)C2=O)ccc1OCCCOc1ccccc1	–
CCn1ccnc1CNCc1cccnc1Oc1ccc(F)c(F)c1	–
COc1ccc(C(=O)Oc2ccc(/C=c3/sc4n(c3=O)C(c3ccccc3Cl)C3=C(N=4)c4ccccc4CC3)cc2)cc1 (stereo not given)	–
SMILES	RBX1-CUL1 inh
CCOC(=O)C1=NN(c2ccccc2)C(=O)/C1=C\c1ccc(F)cc1	–
COc1ccc(C2c3c(C)nn(-c4ccccc4)c3OC(=N)C2C#N)cc1Cn1nc(C)c([N+](=O)[O-])c1C (stereo not given)	–
O=S(=O)(O)c1cccc2cc(O)ccc12	–
COc1ccc(Cl)cc1NC(=O)CCC1CCCN(C(=O)C(=O)c2ccco2)C1 (stereo not given)	–
Cc1ccnc(NC(=O)c2cc(Br)ccc2Br)c1	–
COc1ccc(C2=C(C#N)C(=S)N=C(C3CC3)C2)cc1	–
COC(=O)c1cccc(-c2ccc(/C=C3/C(=O)NN(c4ccc(Br)cc4)C3=O)o2)c1	–
CN1CCC2=NC(=S)C(C#N)=C(c3ccc(F)cc3)C2C1 (stereo not given)	97
CCc1[nH]c2ccc(CNCc3cn[nH]c3-c3ccccc3)cc2c1C	–
CCCCN1C(=O)C(=O)N(c2ccccc2)C1=S	–
CN=C1CC=CC=C(C(=O)/C=C/c2ccc(C)cc2C)C1=O	103.0
CCc1ccc(N2NC(=O)/C(=C/c3cccc(Br)c3)C2=O)cc1	40
Cc1cc(Cl)ccc1N(CC(=O)Nc1ccccc1Cl)S(=O)(=O)c1ccccc1	–
Cc1ccc(-c2[nH]nc3c2C(c2ccc4c(c2)OCO4)C(C#N)C(=N)O3)cc1 (stereo not given)	–
CC(C)c1nn2c(N)c(C=C3C=C(Br)C=CC3=O)c(=O)nc2s1	–
COc1ccc(CNC(=O)CCC2CCCN(C(=O)Cc3cccs3)C2)c(OC)c1 (stereo not given)	–
Cc1cc(/C=C2\SC(=Nc3ccccc3)NC2=O)c(C)n1-c1cc(C(=O)O)cc(C(=O)O)c1	69.4
O=c1[nH]c(C2CCC2)nc2ccccc12	–
CCOc1cc(/C=C2/C(=O)N(c3cccc(C(F)(F)F)c3)N=C2C)ccc1OCc1ccccc1	–
COc1cc(/C=C2\SC(=O)N(c3ccc(Cl)cc3)C2=O)c(Br)cc1OCC(=O)O	41
COc1cc(C=C2C(=O)NC(=O)NC2=O)cc(I)c1OC	–
Nc1c(Br)ccc2nsnc12	104
COc1cc(CC2=NC(=S)N(C)C2=O)c(Br)cc1OCc1ccc(Cl)cc1	–
COc1cc(/C=N/NC(=O)CSc2nnc(-c3ccc(C)cc3)n2C)ccc1O	27.0
Cn1c(-c2ccco2)nn(CN2CCC(C(N)=O)CC2)c1=S	–
Nc1ccnc2ncccc12	–
COc1ccc(C(=O)n2c(=S)nc3cc(C)ccn32)cc1	–
